Laboratory results from PubChem BioAssay.
Active and inactive are the calls of the source. Unless noted, the rule behind the calls is not given here.

Columns and labels:
[1] = compounds binding Alexa647 anti-His antibody – biochemical, small-molecule microarray, 635 nm fluorescence, artefact control for SMM control protein annotation, primary screen (AID 1128); details: higher = more signal;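 note: score merges feature fluorescence with signal-to-noise for each printed compound spot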
[2] = test system: Human papillomavirus type 1a E7 protein (residues 1-88); assay: HPV1a E7 small-molecule binders, primary screen, biochemical, small-molecule microarray, residues 1-88, 635 nm (AID 1129); details: small-molecule microarray binding, fluorescence 635 nm; higher = more signal
[3] = target: Focal adhesion kinase 1 (Homo sapiens) (UniProt Q05397); assay: PTK2 protein binding on printed compound slides – biochemical, small-molecule microarray, 635/667 nm fluorescence, BSA, DTT, primary screen (AID 1130); details: 635 nm fluorescence, higher = more signal;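 note: composite of spot emission at 667 nm and signal to noise over triplicate slides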
[4] = test system: Fibrinogen (Alexa647-labelled); assay: Alexa647-fibrinogen binding to printed small molecules – biochemical, small-molecule microarray, 635/667 nm fluorescence, artefact control for SMM control-protein annotation, profiling panel (AID 1131); details: fibrinogen-A647 binding fluorescence, higher = more signal;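 note: z-score merges 667 nm fluorescence with per-spot signal-to-noise over triplicate slides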
[5] = target: Follistatin (Homo sapiens) (UniProt P19883); assay: FST protein binding to printed compounds – biochemical, small-molecule microarray, 635/667 nm fluorescence, primary screen (AID 1132); details: 635 nm fluorescence, higher = more signal
[6] = target: Fibroblast growth factor 2 (Homo sapiens) (UniProt P09038); assay: basic fibroblast growth factor binding to printed compounds – biochemical, small-molecule microarray, 635/667 nm fluorescence, primary screen (AID 1133); details: FGF2, fluorescence 635/667, higher = more signal
[7] = JC-1 mitochondrial potential readout, lung cancer cells – cell-based, A549, JC-1 fluorescence, basal, 24 h, 100 nL, profiling panel (AID 1138); details: higher = more signal;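 note: A549 lung adenocarcinoma cells under basal conditions with no added stimulus; test concentration not given here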
[8] = test system: Lefty1; assay: Lefty1 protein binding to printed compounds – biochemical, small-molecule microarray, 635/667 nm fluorescence, primary screen (AID 1139); details: fluorescence 635/667, higher = more signal
[9] = test system: wheat germ agglutinin (Triticum aestivum), Alexa647-labelled; assay: Alexa647-WGA lectin binding to printed small molecules – biochemical, small-molecule microarray, 635/667 nm fluorescence, artefact control for SMM control-protein annotation, profiling panel (AID 1140); details: WGA-A647 binding, 635 nm fluorescence, higher = more signal;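 note: score merges 667 nm feature emission with signal to noise over triplicate slides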
[10] = target: Luciferin 4-monooxygenase (Photinus pyralis) (UniProt P08659); assay: inhibition of purified Photinus pyralis luciferase – biochemical, luminescence, purified enzyme, 2006 set, primary screen (AID 1141); details: purified firefly luciferase, SteadyGlo luminescence, 30 min; higher = more signal, called active from +8 up or from −8 down;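 note: cell-free assay with purified firefly luciferase at 100 ng per well in PBS; test concentration not given here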
[11] = test system: Wnt5a (protein binding on small-molecule microarray); assay: small molecules binding Wnt5a protein – biophysical, small-molecule microarray, 635/667 nm fluorescence, primary screen (AID 1142); details: 635 nm fluorescence, higher = more signal;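 note: fluorescence read at 667 nm with signal to noise per printed feature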
[12] = ATP-based viability of Huh7 replicon cells – cell-based, CellTiter-Glo luminescence, basal, 48 h, cytotoxicity control for HCV replication inhibitor project, primary screen (AID 1143); details: higher = more signal, called active from +8 up or from −8 down;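 note: Huh7 hepatoma cells carrying a hepatitis C replication reporter with no stimulus; test concentration not given here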
[13] = Pseudomonas biofilm growth suppression – PAO1 strain, BacTiter-Glo luminescence, LB-PBS, primary screen (AID 1144); details: P. aeruginosa PAO1 biofilm, 12 h, higher = more signal
[14] = basal CRE-LacZ reporter activity in PC12 – cell-based, unstimulated, primary screen (AID 1145); details: no forskolin, luminescence, 4.5 h, higher = more signal, called active from +8 up or from −8 down
[15] = forskolin-driven CRE-LacZ activity in PC12 – cell-based, CRE-LacZ reporter, forskolin-stimulated, primary screen (AID 1146); details: luminescence, 4.5 h, higher = more signal, called active from +8 up or from −8 down;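 note: PC12 cells with 6xCRE LacZ reporter stimulated by forskolin 10 µM; beta-galactosidase reporter signal reflecting CREB driven transcription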
[16] = target: Streptavidin (Streptomyces avidinii) (UniProt P22629); assay: compounds binding control protein streptavidin – biophysical, small-molecule microarray, 635/667 nm fluorescence, artefact control for SMM compound annotation, primary screen (AID 1147); details: higher = more signal;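 note: signal reflects streptavidin binding to arrayed compounds as a control protein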
[17] = probe aInhba binding on compound microarray – biochemical, small-molecule microarray, 635/667 nm fluorescence, primary screen (AID 1148); details: higher = more signal;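 note: score merges 667nm spot fluorescence with signal-to-noise for antibody binding to printed compounds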
[18] = target: Torsin-1A (Homo sapiens) (UniProt O14656); assay: TOR1A wild-type binding on microarray – cell lysate, small-molecule microarray, lysate, 635/667 nm, primary screen (AID 1149); details: COS7 hTOR1A-WT lysate, 635 nm fluorescence, higher = more signal
[19] = target: Torsin-1A (Homo sapiens) (UniProt O14656); assay: torsin A mutant lysate binding on microarrays – cell lysate, small-molecule microarray, COS7 lysate, 635/667 nm fluorescence, primary screen (AID 1150); details: COS7 hTOR1A mutant lysate, 635 nm fluorescence, higher = more signal;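 note: score pools 667 nm emission and signal to noise measuring lysate protein binding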
[20] = test system: Sonic hedgehog protein (Shh); assay: Sonic hedgehog microarray binding compounds – biochemical, small-molecule microarray, 635/667 nm fluorescence, primary screen (AID 1151); details: 635 nm fluorescence, higher = more signal;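 note: Shh protein binding to compounds spotted on small-molecule microarray slides; score combines spot fluorescence intensity with signal-to-noise across triplicate slides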

Sequence of Torsin-1A (Homo sapiens) (O14656 whole entry, looked up): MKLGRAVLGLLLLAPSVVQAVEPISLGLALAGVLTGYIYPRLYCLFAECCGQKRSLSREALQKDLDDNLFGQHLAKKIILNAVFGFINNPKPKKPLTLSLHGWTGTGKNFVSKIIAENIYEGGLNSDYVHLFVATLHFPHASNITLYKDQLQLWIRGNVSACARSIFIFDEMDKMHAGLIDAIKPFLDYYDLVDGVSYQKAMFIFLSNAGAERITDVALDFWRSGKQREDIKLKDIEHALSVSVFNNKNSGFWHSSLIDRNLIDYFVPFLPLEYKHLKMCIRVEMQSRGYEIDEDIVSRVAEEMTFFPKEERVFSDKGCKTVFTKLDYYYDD
Sequence of Focal adhesion kinase 1 (Homo sapiens) (Q05397 whole entry, looked up): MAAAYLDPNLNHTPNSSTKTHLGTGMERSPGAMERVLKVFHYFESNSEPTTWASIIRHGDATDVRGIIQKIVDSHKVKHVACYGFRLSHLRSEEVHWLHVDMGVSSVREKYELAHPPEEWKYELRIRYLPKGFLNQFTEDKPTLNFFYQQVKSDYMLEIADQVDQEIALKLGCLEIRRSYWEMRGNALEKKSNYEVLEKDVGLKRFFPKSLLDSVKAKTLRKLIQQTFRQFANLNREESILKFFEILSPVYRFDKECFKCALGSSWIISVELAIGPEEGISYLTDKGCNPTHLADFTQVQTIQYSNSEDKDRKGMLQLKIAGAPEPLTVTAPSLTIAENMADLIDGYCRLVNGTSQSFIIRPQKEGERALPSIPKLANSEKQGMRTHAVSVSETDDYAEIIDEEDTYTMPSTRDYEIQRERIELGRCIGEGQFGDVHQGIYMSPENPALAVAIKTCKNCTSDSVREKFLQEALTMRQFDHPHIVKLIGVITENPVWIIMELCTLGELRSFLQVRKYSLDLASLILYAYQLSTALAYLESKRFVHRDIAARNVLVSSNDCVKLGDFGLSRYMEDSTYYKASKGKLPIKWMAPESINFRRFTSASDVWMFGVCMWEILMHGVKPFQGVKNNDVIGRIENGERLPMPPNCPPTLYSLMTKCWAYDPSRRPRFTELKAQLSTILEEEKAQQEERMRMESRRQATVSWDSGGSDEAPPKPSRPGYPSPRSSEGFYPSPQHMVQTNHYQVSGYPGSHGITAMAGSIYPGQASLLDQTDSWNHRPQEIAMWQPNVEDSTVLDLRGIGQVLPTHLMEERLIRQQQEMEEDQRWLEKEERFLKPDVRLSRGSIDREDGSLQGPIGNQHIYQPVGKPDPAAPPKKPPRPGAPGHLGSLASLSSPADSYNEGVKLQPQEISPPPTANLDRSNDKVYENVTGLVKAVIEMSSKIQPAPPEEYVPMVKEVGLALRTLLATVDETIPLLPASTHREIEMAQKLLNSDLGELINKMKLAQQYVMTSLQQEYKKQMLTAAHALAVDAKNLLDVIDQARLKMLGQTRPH
Sequence of Streptavidin (Streptomyces avidinii) (P22629 whole entry, looked up): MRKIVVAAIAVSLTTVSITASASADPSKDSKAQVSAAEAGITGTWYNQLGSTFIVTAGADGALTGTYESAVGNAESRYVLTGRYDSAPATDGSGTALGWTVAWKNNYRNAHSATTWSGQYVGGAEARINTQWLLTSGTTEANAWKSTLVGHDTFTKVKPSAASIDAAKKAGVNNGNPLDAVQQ
Sequence of Luciferin 4-monooxygenase (Photinus pyralis) (P08659 whole entry, looked up): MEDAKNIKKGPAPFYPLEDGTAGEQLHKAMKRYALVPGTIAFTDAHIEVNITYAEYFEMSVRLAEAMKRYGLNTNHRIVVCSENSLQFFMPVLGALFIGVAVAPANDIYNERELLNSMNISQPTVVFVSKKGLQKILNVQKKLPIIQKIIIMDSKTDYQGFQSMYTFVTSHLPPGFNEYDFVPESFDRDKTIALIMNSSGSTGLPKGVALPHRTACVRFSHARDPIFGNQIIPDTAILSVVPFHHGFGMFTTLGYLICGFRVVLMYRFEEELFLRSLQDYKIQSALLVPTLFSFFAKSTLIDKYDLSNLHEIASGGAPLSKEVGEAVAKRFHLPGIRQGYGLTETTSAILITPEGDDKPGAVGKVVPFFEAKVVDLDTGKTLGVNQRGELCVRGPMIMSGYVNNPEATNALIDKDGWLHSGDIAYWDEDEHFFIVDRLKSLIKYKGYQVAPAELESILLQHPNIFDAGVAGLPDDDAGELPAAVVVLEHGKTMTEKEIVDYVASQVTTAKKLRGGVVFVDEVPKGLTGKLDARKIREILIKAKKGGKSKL
Sequence of Follistatin (Homo sapiens) (P19883 whole entry, looked up): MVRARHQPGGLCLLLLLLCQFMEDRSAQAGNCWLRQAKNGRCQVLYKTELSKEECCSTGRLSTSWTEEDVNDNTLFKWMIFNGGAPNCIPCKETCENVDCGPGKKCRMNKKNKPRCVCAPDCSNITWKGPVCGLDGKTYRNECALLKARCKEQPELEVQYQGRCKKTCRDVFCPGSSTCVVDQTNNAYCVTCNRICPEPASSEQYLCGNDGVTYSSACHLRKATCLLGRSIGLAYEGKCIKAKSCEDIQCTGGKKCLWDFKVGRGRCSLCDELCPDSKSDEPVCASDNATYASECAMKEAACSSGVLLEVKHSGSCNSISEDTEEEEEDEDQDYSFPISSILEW
Sequence of Fibroblast growth factor 2 (Homo sapiens) (P09038 whole entry, looked up): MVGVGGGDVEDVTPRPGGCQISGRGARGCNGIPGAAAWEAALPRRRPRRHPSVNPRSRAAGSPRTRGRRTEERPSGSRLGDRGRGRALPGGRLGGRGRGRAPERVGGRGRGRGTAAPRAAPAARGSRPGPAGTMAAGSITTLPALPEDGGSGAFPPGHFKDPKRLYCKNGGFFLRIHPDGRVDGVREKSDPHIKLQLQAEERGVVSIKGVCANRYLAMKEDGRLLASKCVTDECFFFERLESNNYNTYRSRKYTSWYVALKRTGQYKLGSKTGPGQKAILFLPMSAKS

Compound	composite z-score [1]	composite z-score [2]	composite z-score [3]	composite z-score [4]	composite z-score [5]	composite z-score [6]	z-score [7]	composite z-score [8]	composite z-score [9]	z-score [10]	composite z-score [11]	z-score [12]	z-score [13]	z-score [14]	z-score [15]	composite z-score [16]	composite z-score [17]	composite z-score [18]	composite z-score [19]	composite z-score [20]
CCc1cc2c(nc1CC)CCN(CCC(C)=NOC[C@H]1O[C@H](c3ccccc3)C=C[C@@H]1Oc1ccc(OC)cc1)C2	0.287	-0.121	-0.0388	0.0851	0.209	-0.155	1.51	0.568	-0.0263	0.698 (inactive)	-0.363	-4.11 (inactive)	-1.57 (inactive)	5.73 (inactive)	0.28 (inactive)	2.21	-0.0093	0.15	0.274	0.839
CCOC(=O)[C@H](CC(C)C)NC(=O)CCC1CC(OC(=O)NCc2cccc3ccccc23)CC2(CCCC(COC(=O)NCCOC)O2)O1 (stereo not given in full)	0.427	1.19	0.175	0.959	0.602	0.648	-0.157	0.436	0.167	0.561 (inactive)	0.238	-1.3 (inactive)	-0.656 (inactive)	-0.526 (inactive)	0.389 (inactive)	0.0772	0.119	-0.114	0.753	1.03
CC(C)=CCCC(C)=CCON=C1C[C@@H](O)[C@@H](O)[C@@H]2[C@@H]3C(=O)N(c4ccc(F)cc4F)C(=O)[C@@H]3CC[C@H]12	1.33	1.21	0.631	0.333	0.705	0.256	-0.63	0.515	0.335	0.443 (inactive)	-0.112	-5.27 (inactive)	-0.206 (inactive)	-1.2 (inactive)	-0.358 (inactive)	0.0534	-0.0178	-0.37	0.171	1.01
COC(=O)CC=C[C@@H](C)[C@@H](C=NOC[C@H]1O[C@H](c2ccccc2)C=C[C@@H]1Oc1ccc(OC)cc1)NS(=O)(=O)c1ccc(C)cc1	-1.16	-1.1	-0.217	-0.85	-1.04	-0.528	-0.173	-1.11	-0.542	0.847 (inactive)	-0.308	-0.588 (inactive)	-0.00695 (inactive)	3.13 (inactive)	0.519 (inactive)	-0.184	-0.23	-1.46	0.339	-0.863
CC(C)CON=C1C[C@@H](O)[C@@H](O)[C@@H]2[C@@H]3C(=O)N(c4ccc(F)cc4F)C(=O)[C@@H]3CC[C@H]12	0.686	1.11	0.436	0.424	0.714	0.375	-0.229	1.13	0.221	0.819 (inactive)	0.0062	-0.86 (inactive)	-0.359 (inactive)	-1.29 (inactive)	-0.907 (inactive)	0.9	-0.243	0.224	-0.0086	1.25
COC(=O)[C@@H]1CC[C@H](C)[C@@H](c2ccc(C)cc2)N1C(=O)c1ccc(C=NO[C@H](C)c2cn([C@H](CO)Cc3ccccc3)nn2)cc1	0.762	1.04	0.926	-0.466	0.738	0.377	-0.406	0.957	0.295	0.184 (inactive)	0.247	-0.63 (inactive)	0.0292 (inactive)	8.24 (active)	0.371 (inactive)	0.0407	0.288	0.278	0.277	0.682
COc1cccc([C@H]2Oc3ccc(OC)cc3C(=NOC(C)CN3CCCCc4nc(C)c(C)cc43)[C@@H]2O)c1 (stereo not given in full)	1.95	0.195	-0.251	0.755	0.241	0.414	-0.349	0.341	0.698	-0.404 (inactive)	0.292	-1.77 (inactive)	0.979 (inactive)	5.7 (inactive)	0.323 (inactive)	-0.519	-0.024	0.242	-0.14	0.291
Cn1c(=O)n2n(c1=O)[C@H]1[C@H](O)[C@@H]3O[C@@H]3C(=NOCc3ccccc3)[C@H]1CC2	0.192	-0.624	0.13	-0.867	-0.104	-0.478	0.874	0.3	0.349	-0.101 (inactive)	-0.279	0.637 (inactive)	-0.53 (inactive)	-0.0211 (inactive)	0.383 (inactive)	-0.178	-0.183	-0.223	0.0523	0.378
COC(=O)[C@@H]1CC[C@H](C)[C@@H](c2ccc(C)cc2)N1C(=O)c1ccc(C=NO[C@@H](C)c2cn([C@H](CO)Cc3ccccc3)nn2)cc1	1.37	1.13	0.262	0.648	0.717	1.16	1.04	1.23	0.147	-0.249 (inactive)	0.408	-2.15 (inactive)	0.476 (inactive)	5.32 (inactive)	-0.216 (inactive)	0.279	-0.024	0.243	0.634	0.738
CCOC(=O)[C@H](Cc1ccccc1)NC(=O)CCC1CC(OC(=O)NCCc2ccc(F)cc2)CC2(CCCC(COC(=O)NCc3ccccc3)O2)O1 (stereo not given in full)	0.704	1.04	0.254	0.282	0.63	0.473	0.216	0.833	0.115	0.877 (inactive)	0.0738	-0.471 (inactive)	0.0402 (inactive)	0.824 (inactive)	1.63 (inactive)	0.606	0.0074	0.409	0.129	0.952
